Screen size: about 16,000 compounds; about 4,000 (25%) were called active. Inconclusive results (about 26%) are left out. The call rests on the fitted dose curve; in most records, active means well fitted curve in the direction sought with a large enough effect; inconclusive means small, poorly fitted or top-dose-only effect, or effect the other way; inactive means no such curve, though single readings can be large or run the other way. These entries were drawn from the full list.
On the % scale 0 is the no-effect control and ±100 the full control effect.

Chain of Cytochrome P450 2C9 (Homo sapiens) (P11712 whole entry, looked up): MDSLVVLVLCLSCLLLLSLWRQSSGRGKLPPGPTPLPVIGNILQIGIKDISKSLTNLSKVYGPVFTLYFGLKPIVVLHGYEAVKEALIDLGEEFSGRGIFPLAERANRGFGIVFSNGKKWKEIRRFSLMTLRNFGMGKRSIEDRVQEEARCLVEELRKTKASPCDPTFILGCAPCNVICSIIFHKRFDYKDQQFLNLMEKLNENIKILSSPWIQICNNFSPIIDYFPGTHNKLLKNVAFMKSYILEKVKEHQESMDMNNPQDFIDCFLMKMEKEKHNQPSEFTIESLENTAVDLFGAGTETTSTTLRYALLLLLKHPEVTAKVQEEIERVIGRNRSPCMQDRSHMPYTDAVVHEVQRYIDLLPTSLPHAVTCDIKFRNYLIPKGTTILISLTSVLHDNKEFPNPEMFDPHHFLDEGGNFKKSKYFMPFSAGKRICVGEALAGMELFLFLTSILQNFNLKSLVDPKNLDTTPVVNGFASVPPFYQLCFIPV

This assay has as its target Cytochrome P450 2C9 (Homo sapiens) (UniProt P11712). Nature of the assay: Cytochrome panel assay with activity outcomes. The note with it: recombinant CYP, pro-luciferin dealkylation, luminescence, p450-cyp2c9; series mostly up to 57.1 µM.
On to `O=C(O)c1cccc(C(=O)O)c1S(=O)Cc1ccccc1` (centres undefined), for which the activity, negative = inhibition is 7.56% [at 11.4 µM] (inactive). In the case of `O=c1c(-c2cc(F)cc(F)c2)nc2cnc(N3CCNCC3)nc2n1Cc1cccs1`, the half-maximal activity concentration (AC50) was 3.98 µM (active). Take `C=CCOc1ccc(CNC(C)(C)CO)cc1OC`: the AC50 entry was “inactive”. Same read-out and setting: to `CC(C)(C)N(NC(=O)c1ccccc1)C(=O)c1cccc(C(=O)N(NC(=O)c2ccccc2)C(C)(C)C)c1` belongs 15.8 µM (active); to `Clc1ccc(/C=N/Nc2nnc(-c3ncc[nH]3)c3ccccc23)cc1`, 5.01 µM (active); to `C[N+]1(C)CCc2cc3c(cc2[C@@H]1[C@@H]1C(=O)Oc2c1ccc1c2OCO1)OCO3`, “inactive”.

On to `CC(C)[C@H](Sc1nc(N)nc2nc[nH]c12)C(=O)O`, for which the activity, negative = inhibition was 12.2% [at 11.4 µM] (inactive). On to `CCC(=O)OCc1c(C(F)(F)F)nn(C)c1Sc1ccc(F)cc1`, for which the AC50 was 10 µM (active). For the compound `CCOC(=O)c1c(C)n(C)c2ccc(OC)c(NC(=O)CN3CCCCC3)c12`, the AC50 entry is “inactive”. For the compound `C#CCCCO/N=C1/C[C@@H](O)[C@@H](O)[C@@H]2[C@@H]3C(=O)N(CC)C(=O)[C@H]3CC[C@@H]12`, the activity, negative = inhibition was 0.179% [at 11.4 µM] (inactive).

As to `O=S(=O)(O)[C@@H](CO)c1ccccc1` (tested in a mixture with another compound), the activity, negative = inhibition is -2.54% [at 11.4 µM] (inactive). Still for that read-out and setting: to `CCOC(=O)N/N=C1/C[C@@H](O)[C@@H](O)[C@@H]2[C@@H]3C(=O)N(Cc4ccc5c(c4)OCO5)C(=O)[C@H]3CC[C@@H]12` belongs 1.72% [at 11.4 µM] (inactive).

In the case of `COc1ccc(C2=Nc3cccc4cccc(c34)N2)cc1`, the AC50 entry was “inactive”. As to `CC(=O)NC1=NN(c2ccccc2)C(=O)C1`, the AC50 result is “inactive”. On the same count and under the same terms, to `CCOC(=O)c1ccc(Nc2nc(-c3cccnc3)nc3ccccc23)cc1` belongs 5.01 µM (active). For the compound `COc1ccccc1N1CCN(Cc2cc(=O)n3ccsc3n2)CC1`, the AC50 result was “inactive”. Still for that read-out and setting: in the case of `CCOC(=O)C1C(=O)C=C(c2ccc(C)cc2)CC1c1ccco1` (centres undefined) it was 3.16 µM (active). Consider `COc1cc2c(cc1OC)-c1cc3ccc(OC)c(OC)c3c[n+]1CC2`, for which the AC50 result was “inactive”. Same read-out and setting: to `COCC(=O)N1CCC2(CC1)CN(C(c1ccccc1)c1ccccc1)C2` belongs “inactive”; to `Nc1nc(SCC(=O)Nc2ccccc2Sc2ccc(Cl)cc2)n[nH]1`, 1 µM (active). Same read-out and setting: to `C[C@@]12C(=O)OC(=O)[C@@]1(C)[C@@H]1CC[C@@H]2O1` belongs “inactive”; to `CCC/C=C(\CCC)C(NC(=O)c1ccc(-c2ccccc2)cc1)c1ccc(C(=O)OC)cc1` (centres undefined), “inactive”; to `CN(C)/C(CN1CCOCC1)=C1\N=C(c2ccccc2)OC1=O`, 17.8 µM (active).

For the compound `COc1ccc(OC)c(Nc2nc(-c3sc(NC(=O)c4ccccc4)nc3C)cs2)c1`, the AC50 was 3.55 µM (active).

For `CCCS(=O)(=O)N1CCCC(C(=O)NCCCOCC)C1` (centres undefined), the AC50 entry is “inactive”. For the compound `O=C(O)CCSCc1ccccc1`, the activity, negative = inhibition is 24.2% [at 11.4 µM] (inactive). Take `Cc1sc(=NC(=O)c2ccco2)n(C)c1-c1ccc(F)cc1`: the AC50 was 8.91 µM (active). For `COC(=O)c1cc(NS(=O)(=O)c2ccc(N3CCCCC3)c([N+](=O)[O-])c2)cc(C(=O)OC)c1`, the AC50 is 0.631 µM (active). As for `O=c1c2ccccc2nc2n1CCC2`, the AC50 entry was “inactive”. The same measure, in the same setting: in the case of `C/C(=N\NC(=O)c1cccc(Br)c1)c1ccc(Br)cc1` it was “inactive”. In the case of `Cc1cccc(NS(=O)(=O)c2c(C)n[nH]c2C)c1`, the AC50 is 17.8 µM (active).

For the compound `Cc1ccc(C)c(NC(=O)Cn2nnc(C(=O)NCc3cccs3)c2N)c1`, the AC50 result is “inactive”.

On to `Nc1ccc(N2C(=O)c3ccccc3C2=O)c(Cl)c1`, for which the AC50 entry was “inactive”. The same measure, in the same setting: in the case of `CC(C)(C)C(=O)NC(=S)NCCc1ccccc1` it was 11.2 µM (active). Same read-out and setting: to `Cc1cc(-c2ccccc2)nnc1NCCN1CCOCC1` belongs “inactive”; to `O=c1[nH]ncn2cccc12`, “inactive”. For the compound `Cc1ccccc1NC(=O)C(C)c1cccc(C(=O)c2ccccc2)c1` (centres undefined), the half-maximal activity concentration (AC50) is 3.16 µM (active). Same read-out and setting: to `O=C(COc1ccccc1Cl)NC(=S)Nc1cccc(NC(=O)c2ccccc2Cl)c1` belongs 0.794 µM (active); to `COc1ccc(CC(=O)NCc2ccccn2)cc1OC`, “inactive”. Turning to `COC(=O)C1=C(C)NC(C)=C([N+](=O)[O-])[C@@H]1c1ccccc1C(F)(F)F`, the AC50 is 0.158 µM (active). On the same count and under the same terms, to `O=C(Nc1cccc(F)c1)N1CCCC2(CCN(C(=O)c3ccncc3)CC2)C1` belongs 0.0794 µM (active); to `CNc1ncnc2ccc(-c3cccc(OC)c3)cc12`, 0.501 µM (active). Take `CN(Cc1ccco1)c1ncnc2ccc(-c3cccnc3)cc12`: the activity, negative = inhibition was -16.8% [at 2.29 µM] (inactive). `CC(C)(C)NC(=O)CSc1nnc(Cc2ccc3c(c2)OCO3)n1C1CCCCC1`: the AC50 result was “inactive”. On the same count and under the same terms, to `O=C(CSc1nc2ccccc2o1)NC(=O)NCc1ccccc1` belongs 7.08 µM (active); to `CCOc1ccc(-c2nnc(-c3ccncc3)o2)cc1`, 12.6 µM (active). Consider `Nc1[nH]nc2nc3ccccc3nc12`, for which the half-maximal activity concentration (AC50) is 2 µM (active). For `COc1cccc(C=NC=Nc2cccc(OC)c2)c1`, the AC50 entry is “inactive”.

Take `COc1ccccc1CNc1ccnc(-c2ccc3c(c2)OCO3)n1`: the activity, negative = inhibition was -27.5% [at 2.29 µM] (inactive). Consider `C/C=C\C[C@H](C)[C@H](O)[C@H]1C(=O)N[C@@H](CC)C(=O)N(C)CC(=O)N(C)[C@@H](CC(C)C)C(=O)N[C@@H](C(C)C)C(=O)N(C)[C@@H](CC(C)C)C(=O)N[C@@H](C)C(=O)N[C@@H](C)C(=O)N(C)[C@@H](CC(C)C)C(=O)N(C)[C@@H](CC(C)C)C(=O)N(C)[C@@H](C(C)C)C(=O)N1C`, for which the AC50 result was “inactive”.

For `O=C(O)CSc1ncnc2sc3c(c12)CCC3`, the AC50 entry was “inactive”.

Consider `Cn1cc([N+](=O)[O-])c(C(=O)Nc2cc(Oc3cccnc3)cc([N+](=O)[O-])c2)n1`, for which the half-maximal activity concentration (AC50) was 5.62 µM (active). With `Clc1ccccc1-c1nc(NCCN2CCOCC2)c2ccccc2n1`, the activity, negative = inhibition was 24.6% [at 2.29 µM] (inactive).

Take `OCCN(CCO)c1ncnc2nc[nH]c12`: the activity, negative = inhibition is 5.61% [at 11.4 µM] (inactive).

On to `COC(=O)c1cc(Br)c(=O)n(CCc2ccc(O)cc2)c1`, for which the AC50 was 12.6 µM (active).

In the case of `O=C(Cn1ccnc1[N+](=O)[O-])NCCO`, the AC50 entry is “inactive”.

For `C[C@@H](c1ccccc1)N1C(=O)[C@H]2[C@H]3[C@H](O)[C@H](O)C/C(=N/OC[C@@H](O)COCc4ccco4)[C@@H]3CC[C@@H]2C1=O`, the activity, negative = inhibition was 2.8% [at 11.4 µM] (inactive). As to `Cc1cc(C(C)(C)CC(C)(C)C)ccc1OCCOCC[N+](C)(C)Cc1ccccc1`, the AC50 result is “inactive”.

In the case of `C[C@@H](C(=O)NCc1ccccn1)[C@H]1C[C@]1(C)[C@H](NC(=O)OCc1ccccc1)c1ccccc1`, the half-maximal activity concentration (AC50) was 10 µM (active). With `Cc1noc(C)c1-c1cc(NC2CC2)ncn1`, the activity, negative = inhibition was -1.99% [at 2.29 µM] (inactive). Regarding `COC(=O)N1CCC[C@@]2(CCN(C(=O)Nc3cccc(C#N)c3)C2)C1`, the AC50 result is “inactive”. Same read-out and setting: in the case of `O=C(c1cc(-c2ccc(Cl)cc2Cl)on1)N1CCN(C(=O)c2ccco2)CC1` it was 7.08 µM (active). Same read-out and setting: in the case of `N#CCSc1ncnc2c1cnn2CCO` it was “inactive”; in that of `CCCc1ccc(Oc2cc(C)nc(N3CCOCC3)n2)cc1`, 25.1 µM (active); in that of `N[C@H](C(=O)N[C@@H]1C(=O)N2C(C(=O)O)=C(Cl)CS[C@@H]12)c1ccccc1`, “inactive”.

`O=C1OCC(c2ccccc2)=C1c1ccc(S(=O)(=O)N2CCOCC2)s1`: the AC50 is 12.6 µM (active). In the case of `CCCCN(CC)C(=O)Cc1ccccc1OC`, the AC50 entry was “inactive”. As for `O=C1c2ccccc2C(=O)c2c(NC3CCCCC3)ccc(Nc3ccc(S(=O)(=O)O)cc3)c21`, the activity, negative = inhibition is -7.2% [at 11.4 µM] (inactive). Consider `Cc1cc(C)cc(N(CC(=O)NCCSc2ccccn2)S(=O)(=O)c2ccccc2)c1`, for which the half-maximal activity concentration (AC50) is 0.282 µM (active). On the same count and under the same terms, in the case of `N[C@H](C(=O)O)c1ccc(C(=O)O)cc1` it was “inactive”; in that of `COc1ccc(C(C(=O)Nc2ccc(F)cc2)N(C(=O)Cn2nnc3ccccc32)C2CC2)cc1` (centres undefined), 12.6 µM (active). On the same count and under the same terms, in the case of `N#C/C(=C\c1ccccc1)c1nc2ncccc2[nH]1` it was 5.01 µM (active); in that of `CSc1nc(NC2CCCC2)c([N+](=O)[O-])c(NC2CCCC2)n1`, 2 µM (active).

For the compound `O=C(CCCn1c(=S)[nH]c2ccc(Br)cc2c1=O)N1CCN(c2ccccn2)CC1`, the AC50 was 3.16 µM (active).

Regarding `COc1ccc(N2C(=O)NC3CC2(C)Oc2ccccc23)cc1OC` (centres undefined), the AC50 result was “inactive”. As for `CC(=O)[C@H]1CC[C@@H]2[C@H]3CC=C4C[C@@H](O)CC[C@]4(C)[C@H]3CC[C@]12C`, the AC50 result is “inactive”.

With `CCOC(=O)CC1C(=O)NCCN1S(=O)(=O)c1ccc(Cl)c(Cl)c1` (centres undefined), the AC50 entry was “inactive”. On the same count and under the same terms, in the case of `Cn1c(CN2CCOCC2)nnc1SCc1ccccc1` it was “inactive”; in that of `COC(=O)C1=C(C)NC(C)=C(C(=O)OCCSc2ccccc2)[C@@H]1C`, 3.16 µM (active); in that of `Clc1cccc(N/N=C/c2ccc(N3CCOCC3)cc2)c1`, “inactive”. `CC(=O)c1ccc(NC(=O)C2(c3ccccc3)CCOCC2)cc1`: the concentration at half-maximal activity (AC50) was 5.01 µM (active). Regarding `COc1ccc(-c2nc3cnc(Oc4cccc(Cl)c4)nc3n(C[C@H]3CCCO3)c2=O)cc1`, the AC50 is 5.01 µM (active). In the case of `N=C(N)SCC(=O)O`, the activity, negative = inhibition is -5.65% [at 11.4 µM] (inactive). Still for that read-out and setting: to `NC(N)=NC(N)=Nc1ccc(S(=O)(=O)O)cc1` belongs 21.1% [at 11.4 µM] (inactive). For `CN1CCc2[nH]nc(-c3n[nH]c4c3CN(C)CC4)c2C1`, the activity, negative = inhibition was 3.89% [at 11.4 µM] (inactive). Consider `O=C(CCNS(=O)(=O)c1cccs1)N1CCc2ccccc2C1`, for which the AC50 result is “inactive”.

As for `C[C@H](NCCc1ccc(O)cc1)[C@@H](O)c1ccc(O)cc1`, the AC50 result was “inactive”.

As to `Cc1cccc(OC2(c3ccccc3)OC(=O)c3ccccc32)c1C` (centres undefined), the AC50 is 3.16 µM (active). Turning to `CCN1CCC[C@H]1CNC(=O)c1cc(S(N)(=O)=O)ccc1OC`, the AC50 result is “inactive”.

`Cc1ccccc1OCC(=O)Nc1sc(C(=O)Nc2cccc(C)c2C)c(C)c1C#N`: the AC50 result is “inactive”. The same measure, in the same setting: in the case of `Cc1cc(O)c(C(C)C)cc1N=Cc1ccccc1O` it was 0.631 µM (active). Still for that read-out and setting: to `COc1ccc(CCNC(=O)COc2ccc(S(=O)(=O)NC3CCCCC3)cc2Cl)cc1` belongs 2.51 µM (active).

Take `CC(=O)NCCNc1nc(-c2ccccc2C(F)(F)F)nc2ccccc12`: the activity, negative = inhibition was 5.47% [at 2.29 µM] (inactive). For the compound `COCCNC(=O)CCCCCn1c(=S)[nH]c2ccccc2c1=O`, the AC50 result was “inactive”.

As usually defined, the AC50 is the concentration giving half of the maximal activity seen.
